# Inconclusive results are not listed. Calls of active or inactive are those of the source. Rule for the calls: active = hit-call score of the fitted dose curve at least 0.9, where 1 is the maximum; inconclusive = response in the unintended direction; inactive = score below 0.9.
# Test: Tanguay_ZF_120hpf_NC_legacy: (Legacy) Oregon State University Tanguay Lab 120 Hour Post-fertilization zebrafish Assay for Notochord and Tail Malformation (AID 2283656)
# Experimental: Tanguay_ZF_120hpf_legacy is a whole embryo, multiplexed endpoint assay using zebrafish larvae exposed for 120 hours post fertilization on a 96-well plate.Tanguay_ZF_120hpf_NC_legacy is one of one assay component(s) measured or calculated from the Tanguay_ZF_120hpf_legacy assay. It is designed to make measurements of zebrafish development as detected with brightfield microscopy of developing zebrafish embryos.Data from the assay component Tanguay_ZF_120hpf_NC_legacy was analyzed into 1 assay endpoints. This assay endpoint, Tanguay_ZF_120hpf_NC_legacy, was analyzed in the positive analysis fitting direction relative to DMSO as the negative control and baseline of activity. Using a type of morphology reporter, gain-of-signal activity can be used to understand changes in developmentals as they relate to the whole embryo. To generalize the intended target to other relatable targets, this assay endpoint is annotated to the zebrafish development intended target family, where the subfamily is embryonic notochord morphogenesis.
# Zebrafish husbandry: Tropical 5D wild-type adult zebrafish were housed in at an approximate density of 1000 per 100 gallon tank at the Sinnhuber Aquatic Research Laboratory, Oregon State University, Corvallis, OR. Each tank was kept at standard laboratory conditions of 28C on a 14-h light/10-h dark photoperiod in fish water consisting of reverse osmosis water supplemented with a commercially available salt (Instant Ocean). Spawning funnels were placed into the tanks the night prior, and embryos were collected and staged. To increase bioavailability, the chorion was enzymatically removed using pronase (63.6mg/ml, >/= 3.5U/mg, Sigma-Aldrich: P5147) at 4 hours post fertilization (hpf) using a custom automated dechorionator.Chemical exposures: Six hpf dechorionated embryos were placed 1 embryo per well in a 96-well plate prefilled with 90 ul of EM using automated embryo placement systems (AEPS). Ten microliters of each row of dilution plate 2 was added to 2 exposure plates. The final DMSO concentration used was 0.64% (vol/vol). Thirty-two embryos were also exposed to 5uM trimethyltin chloride (positive control). Plates were sealed to prevent evaporation and foil covered to reduce light exposure and kept in a 28C incubator. Embryos were statically exposed until 120 hpf. At 24 hpf, embryos were assessed for photomotor response using a custom photomotor response analysis tool (PRAT) and for developmental toxicity endpoints (MO24: mortality at 24 hpf, DP: developmental progression, SM: spontaneous movement, and NC: notochord distortion). At 120 hpf, locomotor activity was measured using Viewpoint Zebralab and assessed for 18 endpoints. Zebrafish acquisition and analysis program (ZAAP), a custom program designed to inventory, acquire, and manage zebrafish data, was used to collect developmental endpoints as either present or absent (i.e., binary responses were recorded). If mortality occurred for an embryo (at either 24 or 120 hpf), the non-mortality endpoints were not measured.
row,SMILES,outcome
1,NC(=O)Cn1c(=O)cc(CCN2CCN(c3nccc4sccc34)CC2)c2ccc(F)cc21,inactive
2,Cc1cc(NC(=O)C(=O)O)cc(C)c1Oc1ccc(O)c2c1CCC2,inactive
3,Oc1ccc2ccccc2c1N=Nc1ccccc1,inactive
4,CN1CCN(Cc2cc(-c3ccc4[nH]c(=O)oc4c3)co2)[C@@H](c2ccc(F)cc2)C1,inactive
5,CCCCCCC(=O)OCC,inactive
6,Cc1cccc([N+](=O)[O-])c1C,inactive
7,COCCOCCOC,inactive
8,CC(=O)Oc1ccccc1C(=O)O,inactive
9,CCCCCCCCCCCCCO,inactive
10,Cc1cc(=O)[nH]c(=S)[nH]1,inactive
11,NS(=O)(=O)c1cc2c(cc1Cl)NCNS2(=O)=O,inactive
12,NCCO,inactive
13,COC(=O)c1ccc(O)cc1,inactive
14,CC1(C)CC(N=C=O)CC(C)(CN=C=O)C1 (stereo not given),inactive
15,CCCCN(CCCC)CCCC,inactive
16,c1cc(-c2ccncc2)ccn1,inactive
17,Cc1ccc(C(C)C)c(O)c1,inactive
18,Cc1ccc(Cl)cc1,inactive
19,C1CCC(SSC2CCCCC2)CC1,inactive
20,CCCCc1ccc2c(n1)[C@@H](c1ccc(OC)cc1C[C@H](C)C(=O)O)[C@H](C(=O)O)[C@H]2c1ccc2c(c1)OCO2,inactive

row,SMILES,outcome
1,CCCCOC(=O)CCCCCCCCC(=O)OCCCC,inactive
2,CC1(C)NC(=O)NC1=O,inactive
3,CC(=O)C(C)=CC1C(C)=CCCC1(C)C (stereo not given),inactive
4,O=C(N[C@@H](Cc1ccccc1)[C@@H](O)C(=O)N1C[C@@H](O)[C@@H](O)C1)c1cc2cc(Cl)ccc2[nH]1,inactive
5,CC(=O)OC/C=C(\C)CCC=C(C)C,inactive
6,Oc1ccc2c(c1)OC[C@@H](N1CCC(O)(c3ccc(F)cc3)CC1)[C@H]2O,inactive
7,O=C(O)Cc1ccccc1Nc1c(Cl)cccc1Cl,inactive
8,Nc1nc(N)c2nc(CNc3ccc(C(=O)N[C@@H](CCC(=O)O)C(=O)O)cc3)cnc2n1,inactive
9,CCCCCCCCCCO,inactive
10,O=[N+]([O-])C(CO)(CO)CO,inactive
11,Nc1ccccc1N,inactive
12,Cc1ccccc1Cl,inactive
13,CCCCCC(=O)O,inactive
14,O=C(OCCCCCOC(=O)c1ccccc1)c1ccccc1,inactive
15,Cc1nc(-c2ccc3c(c2)CCN(CCC2CCC(NC(=O)/C=C/c4ccc(F)cc4)CC2)CC3)no1 (stereo not given),inactive
16,O=C(O)CCCCC(=O)O,inactive
17,CCCCCCCCCCCCCCCC,inactive
18,COc1cc(-c2nc(NC(=O)c3cc4cc(C)cc(C)c4n3CC(=O)O)sc2CCC2CCCCC2)c(OC)cc1Cl,inactive
19,CNC(=O)[C@H]1O[C@@H](n2cnc3c(NCc4cc(Cl)ccc4OCc4cc(C)no4)ncnc32)[C@H](O)[C@@H]1N,inactive
20,Cc1ccc(C)c(O)c1C,inactive

# Reference: PubChem BioAssay (EPA / NIEHS)
